# Laboratory results taken from article PMC7862700, “An all-to-all approach to the identification of sequence-specific readers for epigenetic DNA modifications on cytosine”.
# Assays:
# Experiment in all cases: DAPPL (digital affinity profiling via proximity ligation, sequencing); 10 mM Tris-HCl pH 7.5, 50 mM NaCl, 1 mM DTT, 4% glycerol, room temperature, 30 min; GST-TFs on glutathione beads, 16-mer random dsDNA library, 0.1% formaldehyde crosslink after washing; high values mean tight binding
# FEV = target: T1, FEV (Homo sapiens, UniProt Q99581 1-238); settings: protein: recombinant; tags: N-terminal GST; dsDNA, one strand shown
# T1 sequence: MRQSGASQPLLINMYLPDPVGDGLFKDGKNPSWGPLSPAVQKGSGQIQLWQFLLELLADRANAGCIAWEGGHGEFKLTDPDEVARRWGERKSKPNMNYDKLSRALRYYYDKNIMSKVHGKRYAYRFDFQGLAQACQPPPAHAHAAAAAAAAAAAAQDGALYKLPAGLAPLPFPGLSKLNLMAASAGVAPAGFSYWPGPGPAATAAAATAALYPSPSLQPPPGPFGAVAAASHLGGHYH
# Procedure, shortened: (§1)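 Beads coated with glutathione captured GST-fused human transcription factors that had been expressed in yeast, and the factors were then given DNA barcodes and pooled with a tag-only sample. The pools were incubated with 200 nmole of a random double-stranded 16-mer DNA library in Tris/NaCl/DTT/glycerol buffer for 30 min at room temperature, washed, crosslinked with 0.1% formaldehyde and proximity-ligated with BsaI/T4 ligase at 37 °C for 1 h. PCR amplification and Illumina NextSeq500 sequencing came last. Binding signal is each hexamer's read frequency for a factor divided by its frequency for the tag-only sample.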
# ETV5 = ETV5 (Homo sapiens, UniProt P41161 1-510); settings: protein: recombinant; tags: N-terminal GST; dsDNA, one strand shown
# Procedure, shortened: as §1
# HSF1 = HSF1 (Homo sapiens, UniProt Q00613 1-529); settings: protein: recombinant; tags: N-terminal GST; chain copies: 3; dsDNA, one strand shown
# Procedure, shortened: as §1
# SPIC = target: T2, SPIC (Homo sapiens, UniProt Q8N5J4 1-248); settings: protein: recombinant; tags: N-terminal GST; dsDNA, one strand shown
# T2 sequence: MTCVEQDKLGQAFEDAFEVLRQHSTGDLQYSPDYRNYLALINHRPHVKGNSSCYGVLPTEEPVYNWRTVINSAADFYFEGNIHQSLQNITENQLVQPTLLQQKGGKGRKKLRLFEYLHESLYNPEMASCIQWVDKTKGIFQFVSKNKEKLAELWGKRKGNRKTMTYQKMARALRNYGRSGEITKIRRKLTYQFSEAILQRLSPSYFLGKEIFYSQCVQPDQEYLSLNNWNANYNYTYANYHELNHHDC
# Procedure, shortened: as §1
# ELF4 = ELF4 (Homo sapiens, UniProt Q99607 1-663); settings: protein: recombinant; tags: N-terminal GST; dsDNA, one strand shown
# Procedure, shortened: as §1
# ELK4 = target: T3, ELK4 (Homo sapiens, UniProt P28324-2 1-405); settings: protein: recombinant; tags: N-terminal GST; dsDNA, one strand shown
# T3 sequence: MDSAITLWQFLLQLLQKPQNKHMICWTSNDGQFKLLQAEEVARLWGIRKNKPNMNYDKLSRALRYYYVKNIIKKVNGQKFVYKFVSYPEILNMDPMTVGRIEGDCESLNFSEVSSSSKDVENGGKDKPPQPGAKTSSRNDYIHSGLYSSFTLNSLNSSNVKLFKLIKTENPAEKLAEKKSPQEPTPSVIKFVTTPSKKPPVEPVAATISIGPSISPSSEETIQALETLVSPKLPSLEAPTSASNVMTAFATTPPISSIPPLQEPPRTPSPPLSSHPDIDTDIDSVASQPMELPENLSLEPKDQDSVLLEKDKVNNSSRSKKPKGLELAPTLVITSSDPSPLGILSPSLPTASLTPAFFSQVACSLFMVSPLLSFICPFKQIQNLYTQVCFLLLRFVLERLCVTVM
# Procedure, shortened: as §1
# ETV2 = target: T4, ETV2 (Homo sapiens, UniProt O00321 1-342); settings: protein: recombinant; tags: N-terminal GST; dsDNA, one strand shown
# T4 sequence: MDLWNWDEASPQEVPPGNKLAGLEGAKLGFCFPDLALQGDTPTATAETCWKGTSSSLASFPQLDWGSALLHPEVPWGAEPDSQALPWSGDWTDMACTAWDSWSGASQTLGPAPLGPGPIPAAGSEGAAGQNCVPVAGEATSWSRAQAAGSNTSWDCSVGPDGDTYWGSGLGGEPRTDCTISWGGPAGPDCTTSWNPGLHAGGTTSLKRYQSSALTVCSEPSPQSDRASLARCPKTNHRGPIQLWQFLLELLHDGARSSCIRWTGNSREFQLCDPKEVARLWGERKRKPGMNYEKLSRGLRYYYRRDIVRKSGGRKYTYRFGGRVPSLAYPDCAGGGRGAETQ
# Procedure, shortened: as §1
# ELF3 = target: T5, ELF3 (Homo sapiens, UniProt P78545 1-371); settings: protein: recombinant; tags: N-terminal GST; dsDNA, one strand shown
# T5 sequence: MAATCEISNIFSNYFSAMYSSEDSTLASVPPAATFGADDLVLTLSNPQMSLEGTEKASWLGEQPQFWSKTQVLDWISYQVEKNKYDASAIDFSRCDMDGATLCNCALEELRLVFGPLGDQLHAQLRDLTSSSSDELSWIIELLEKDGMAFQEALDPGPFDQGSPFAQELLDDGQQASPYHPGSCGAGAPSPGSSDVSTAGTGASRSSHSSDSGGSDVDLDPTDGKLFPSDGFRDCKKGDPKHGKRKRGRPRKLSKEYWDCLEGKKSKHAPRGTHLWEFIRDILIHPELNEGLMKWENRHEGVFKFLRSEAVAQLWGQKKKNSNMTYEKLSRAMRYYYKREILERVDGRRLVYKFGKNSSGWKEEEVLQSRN
# Procedure, shortened: as §1
# CRX = CRX (Homo sapiens, UniProt O43186 1-299); settings: protein: recombinant; tags: N-terminal GST; dsDNA, one strand shown
# Procedure, shortened: as §1
# ETV5, sequence (P41161 whole entry): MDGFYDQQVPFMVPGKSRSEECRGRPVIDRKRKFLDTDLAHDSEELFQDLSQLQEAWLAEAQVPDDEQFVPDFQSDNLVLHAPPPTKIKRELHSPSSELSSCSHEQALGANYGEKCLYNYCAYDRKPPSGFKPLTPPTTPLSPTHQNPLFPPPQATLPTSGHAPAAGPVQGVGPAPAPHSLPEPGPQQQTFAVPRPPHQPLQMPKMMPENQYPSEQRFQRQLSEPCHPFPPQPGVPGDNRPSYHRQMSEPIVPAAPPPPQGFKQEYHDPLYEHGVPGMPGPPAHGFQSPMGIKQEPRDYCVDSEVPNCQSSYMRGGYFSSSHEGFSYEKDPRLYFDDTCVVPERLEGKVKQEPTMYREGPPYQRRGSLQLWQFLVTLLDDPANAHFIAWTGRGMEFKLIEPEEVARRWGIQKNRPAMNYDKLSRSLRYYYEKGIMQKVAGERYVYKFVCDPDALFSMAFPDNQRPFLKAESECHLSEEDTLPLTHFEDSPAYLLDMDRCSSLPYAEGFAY
# CRX, sequence (O43186 whole entry): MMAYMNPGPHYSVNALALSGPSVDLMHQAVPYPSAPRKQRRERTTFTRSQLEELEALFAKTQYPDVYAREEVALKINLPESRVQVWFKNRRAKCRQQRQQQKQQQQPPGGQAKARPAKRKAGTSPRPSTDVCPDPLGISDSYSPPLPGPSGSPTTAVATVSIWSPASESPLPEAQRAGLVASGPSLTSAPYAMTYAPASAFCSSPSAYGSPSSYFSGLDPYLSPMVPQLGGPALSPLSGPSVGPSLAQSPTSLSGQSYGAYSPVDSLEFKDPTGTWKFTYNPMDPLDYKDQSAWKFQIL
# HSF1, sequence (Q00613 whole entry): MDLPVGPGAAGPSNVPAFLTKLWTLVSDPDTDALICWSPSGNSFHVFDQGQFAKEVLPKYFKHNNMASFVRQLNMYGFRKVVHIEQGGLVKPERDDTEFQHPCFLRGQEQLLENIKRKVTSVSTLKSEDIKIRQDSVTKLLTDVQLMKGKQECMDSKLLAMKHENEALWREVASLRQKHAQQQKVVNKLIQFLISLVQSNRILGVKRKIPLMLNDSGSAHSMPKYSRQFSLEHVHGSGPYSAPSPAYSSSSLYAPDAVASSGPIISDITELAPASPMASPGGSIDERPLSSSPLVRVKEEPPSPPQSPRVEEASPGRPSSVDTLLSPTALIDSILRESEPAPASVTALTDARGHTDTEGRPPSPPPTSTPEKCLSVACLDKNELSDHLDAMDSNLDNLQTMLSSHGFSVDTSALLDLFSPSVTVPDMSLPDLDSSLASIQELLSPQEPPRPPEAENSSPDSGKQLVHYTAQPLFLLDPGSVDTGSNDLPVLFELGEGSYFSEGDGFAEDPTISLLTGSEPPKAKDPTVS
# ELF4, sequence (Q99607 whole entry): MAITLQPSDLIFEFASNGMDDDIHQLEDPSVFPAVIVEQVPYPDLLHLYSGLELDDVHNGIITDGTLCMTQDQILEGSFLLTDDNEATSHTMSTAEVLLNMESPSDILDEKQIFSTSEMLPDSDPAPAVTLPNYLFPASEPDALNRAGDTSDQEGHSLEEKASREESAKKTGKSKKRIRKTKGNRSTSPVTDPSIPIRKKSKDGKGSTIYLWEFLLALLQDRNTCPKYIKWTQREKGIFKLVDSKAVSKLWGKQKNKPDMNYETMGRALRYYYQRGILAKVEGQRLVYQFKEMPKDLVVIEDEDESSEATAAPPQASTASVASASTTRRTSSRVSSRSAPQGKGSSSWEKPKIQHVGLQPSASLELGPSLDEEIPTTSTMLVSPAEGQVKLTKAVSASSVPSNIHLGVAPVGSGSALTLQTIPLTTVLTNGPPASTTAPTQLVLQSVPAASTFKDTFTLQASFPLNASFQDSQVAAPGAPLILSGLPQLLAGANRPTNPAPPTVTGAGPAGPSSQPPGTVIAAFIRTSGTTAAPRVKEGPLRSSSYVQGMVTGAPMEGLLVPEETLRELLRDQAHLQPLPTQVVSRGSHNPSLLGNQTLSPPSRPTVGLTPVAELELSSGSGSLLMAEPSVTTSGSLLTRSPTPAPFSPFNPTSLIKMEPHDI
sequence,measurement,setting,value
ATCTTC,binding signal,FEV,"1.39 fold enrichment (6-mer frequency, TF over GST control)"
same,binding signal,ETV5,"1.6 fold enrichment (6-mer frequency, TF over GST control)"
same,binding signal,HSF1,"2.15 fold enrichment (6-mer frequency, TF over GST control)"
same,binding signal,SPIC,"1.49 fold enrichment (6-mer frequency, TF over GST control)"
same,binding signal,ELF4,"1.31 fold enrichment (6-mer frequency, TF over GST control)"
same,binding signal,ELK4,"1.56 fold enrichment (6-mer frequency, TF over GST control)"
same,binding signal,ETV2,"1.75 fold enrichment (6-mer frequency, TF over GST control)"
same,binding signal,ELF3,"1.69 fold enrichment (6-mer frequency, TF over GST control)"
same,binding signal,CRX,"1.98 fold enrichment (6-mer frequency, TF over GST control)"
